Data as given in PubChem BioAssay AID1347076 (National Center for Advancing Translational Sciences (NCATS), 2019).
About 13,000 (3.2%) of roughly 400,000 compounds were called active. Inconclusive results (about 18%) are left out. This excerpt belongs to a sample that is enriched for actives. Values without a mark were called inactive. Calls come from the whole dose curve; as a rule, active = well fitted cell-killing curve with a large enough effect; inconclusive = small, poorly fitted or top-dose-only effect, or effect the other way; inactive = flat fitted curve, though single readings scatter.

assay: qHTS assay for MDR1-selective chemotherapeutics: Primary screen using the drug-selected MDR subline cells KB-V1; details: KB-V1 MDR cells viability, CellTiter-Glo, 72 h; series mostly up to 46.1 µM; activity change, negative = cytotoxicity: at the top concentration; note: nearly all actives have a fitted effect of over 60% in size
How it was run: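 Potencies derive from concentration-effect curves fitted to normalized luminescence (CellTiter-Glo) of KB-V1 cells treated for 72 h at 37 degrees C in phenol-red-free DMEM containing 10% FBS.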
% is set by controls: 0 for no effect and ±100 for the full control effect; potency is the fitted concentration of half-maximal effect.

Compared with `O=C(c1cnn2c1NC(=C1CC1)C=C2C(F)F)N1CCc2ccccc2C1`, `O=C(c1ccc2c(c1)N(Cc1ccccc1F)C(=O)c1ccccc1S2(=O)=O)N1CCOCC1` is lower in “activity change, negative = cytotoxicity” value: 7.8% for the first, -15.2% for the second.

Going from `CCn1cc(C(=O)NCc2ccccc2)c(=O)c2cc(S(=O)(=O)N3CCCCC3)ccc21` to `CCN(CC)S(=O)(=O)c1ccc2c(c1)c(=O)c(C(=O)N1CCN(c3cccc(Cl)c3)CC1)cn2C`, the “activity change, negative = cytotoxicity” value rises from -5.6% to 21.8%.

Compared with `CCOC(=O)C1=CCC2C(=O)N(Cc3ccccc3)C(=O)C12` (stereo unspecified), `COC(=O)c1ccccc1SC1CC(=O)N(c2cccc(C)c2)C1=O` (stereo unspecified) is lower in “activity change, negative = cytotoxicity” value: 11.2% for the first, -2.53% for the second.

First: COc1cc2ccccc2cc1C(=O)Nc1ccc(S(=O)(=O)Nc2cc(C)on2)cc1
Second: COc1cc(NS(=O)(=O)c2ccc(NC(C)=O)cc2)cc(OC)c1
The “activity change, negative = cytotoxicity” value of the first is higher: -2.9% for the first, -3.57% for the second.

Compared with `CCc1ccc(S(=O)(=O)Nc2cc3c(C(=O)OCc4ccccc4)c(C)oc3c3ccccc23)cc1`, `CC(=O)c1c(C)oc2ccc(NS(=O)(=O)c3ccc(C(=O)O)cc3)cc12` is higher in “activity change, negative = cytotoxicity” value: 0% for the first, 12.6% for the second.

Going from `CN1CCn2cnc(C(=O)NCC(=O)OC(C)(C)C)c2C1=O` to `CCCNC(=O)C(CC)n1nc(CC)n2c(cc3oc(C)cc32)c1=O` (stereo unspecified), the “activity change, negative = cytotoxicity” value falls from 15.1% to -12%.

Going from `Cc1cccc(-n2ccnc2SCC(=O)Nc2cc(C(F)(F)F)ccc2Cl)c1` to `COc1ccc(Cl)cc1NC(=O)c1cccc(N2C(=O)C3CC=CCC3C2=O)c1` (stereo unspecified), the “activity change, negative = cytotoxicity” value rises from -2.14% to 3.02%.

Compared with `C[C@H](O)[C@@H]1C(=O)N2CCc3c([nH]c4ccccc34)[C@@H]2C[C@@H]1N(C)C(=O)Nc1ccc(F)cc1`, `Cc1ccc(C(=O)NC2CCN(C(=O)Nc3ccc(F)cc3)CC2)cc1` is lower in “activity change, negative = cytotoxicity” value: 0.0676% for the first, 0% for the second.

Compared with `N#CC1(Nc2ccc3c4c(cccc24)CC3)CCCCC1`, `O=C(CCc1nc2sc3c(c2c(=O)[nH]1)CCCC3)NCC(=O)Nc1ccccc1Br` is lower in “activity change, negative = cytotoxicity” value: 10.3% for the first, -26.1% for the second.

Going from `O=C(NCCCN1CCOCC1)c1cc2c(s1)CCC2` to `CCS(=O)(=O)N1CCCC(C(=O)NCc2ccc(C)cc2)C1` (stereo unspecified), the “activity change, negative = cytotoxicity” value falls from 13.1% to 9.47%.

First: CCN(Cc1ccncc1)C(=S)Nc1ccccc1C
Second: Clc1ccccc1Nc1nc(NCc2cccs2)nc2ccsc12
The “activity change, negative = cytotoxicity” value of the first is higher: 12.6% for the first, -0.485% for the second.

Going from `COc1ccc([C@H]2C[C@@H](n3cc(COC(=O)c4ccccc4)nn3)[C@H](O)CN2C(=O)c2cccs2)cc1` to `O=C(OCc1cn([C@@H]2C[C@H](c3ccc(Cl)cc3)N(Cc3cccs3)C[C@H]2O)nn1)c1ccccc1`, the “activity change, negative = cytotoxicity” value falls from 9.34% to -16.6%.

Going from `O=C(Nc1ccc(OCCO)cc1)c1csc([C@H]2C[C@H](O)[C@@H](CO)O2)n1` to `COc1ccc(C(=O)NCc2nnc(SCCOc3ccccc3)n2C)cc1`, the “activity change, negative = cytotoxicity” value falls from 4.16% to -6.27%.

Going from `Fc1cccc(Cc2c(-c3cccc(Cl)c3)nc3ccc(Br)cn23)c1` to `O=C1Nc2ccccc2NC(c2ccc3c(c2)OCO3)=C1N(Cc1ccc(F)cc1)C(=O)c1ccco1`, the “activity change, negative = cytotoxicity” value falls from 11.4% to 0%.

First: COc1ccc(Cl)cc1NC(=O)COc1ccc2c(c1)OCO2
Second: COc1ccc(C2c3c(oc4ccccc4c3=O)C(=O)N2Cc2ccc3c(c2)OCO3)cc1 (stereo unspecified)
The “activity change, negative = cytotoxicity” value of the first is higher: 23.4% for the first, 12.9% for the second.

Compared with `O=C(CCSc1ccccc1)N1CCN(c2ccccc2F)CC1`, `CC1(C2CC2)NC(=O)N(CC(=O)N2CCN(c3ccccc3F)CC2)C1=O` (stereo unspecified) is lower in “activity change, negative = cytotoxicity” value: -18.4% for the first, -20.2% for the second.

Going from `CC(C)(C(=O)N1CCC1(C)C(=O)NS(=O)(=O)c1ccc(Br)cc1)c1ccccc1` (stereo unspecified) to `C=CCn1c(SCC(=O)c2ccc(Br)cc2)nnc1C(C)NC(=O)Cc1ccc(OC)cc1` (stereo unspecified), the “activity change, negative = cytotoxicity” value falls from 5.43% to 0.852%.

Going from `CC(OC(=O)c1cccnc1Cl)C(=O)NC1CCCCC1` (stereo unspecified) to `Cc1ccnc(SC2CC(=O)N(c3ccccc3)C2=O)n1` (stereo unspecified), the “activity change, negative = cytotoxicity” value rises from 2.47% to 18.5%.

With `CCOC(=O)c1c(C)[nH]c(C)c1C(=O)COC(=O)/C=C/c1cccc([N+](=O)[O-])c1` the “activity change, negative = cytotoxicity” value was 7.85%.

With `C=CCn1cc(C(=O)NCc2ccc(Cl)cc2)c(=O)c2cc(S(=O)(=O)N(CC)CC)ccc21` the Potency was 18.4 µM (active).
For `COc1ccc(S(=O)(=O)Nc2ccc3oc(C)c(C(C)=O)c3c2)cc1`, the Potency was 2.59 µM (active).
In the case of `COc1ccc(S(=O)(=O)Nc2cc3c(C(=O)OC(C)C)c(C)oc3c3ccccc23)cc1`, the Potency is reported as 5.17 µM (active).
With `O=C(CNC(=O)c1cc2c(s1)CCC2)Nc1ccccc1Br` the Potency was 18.4 µM (active).
With `COc1ccc(Cl)cc1NC(=O)COC(=O)C(CC(C)C)N1C(=O)C2CC=CCC2C1=O` (stereo unspecified) the Potency was 10.3 µM (active).
With `O=C(Cn1c(-c2ccc(Cl)cc2)noc1=O)N1CCN(c2ccccc2F)CC1` the Potency was 9.2 µM (active).
With `Cc1ccc(NC(=O)N2CCC(C(=O)NCc3ccc(F)cc3)CC2)cc1` the Potency was 18.4 µM (active).
In the case of `C=CCn1c(SCCOc2ccc(OC)cc2)nnc1C(NC(=O)c1ccc(OC)cc1)C(C)C` (stereo unspecified), the Potency is reported as 11.6 µM (active).
With `CCc1cccc(CC)c1N1C(=O)CC(Sc2ccccc2N)C1=O` (stereo unspecified) the Potency was 6.51 µM (active).
